# High-throughput results as filed in PubChem.
# D1 agonist: activates the human D1 dopamine receptor. hit rate 1% among 360,000. HEK293 T-REx D1 cells, calcium flux, agonist mode. P21728. AID 504660. activation, % at 2 µM; further: 0% is about no effect
#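 Agonism was scored from calcium flux recorded over 180 s (1 read/s) after pintool compound addition, following a 10-cycle baseline. Cells were inducible force-coupled HEK293 TREx D1, plated overnight at 30 C and loaded with no-wash calcium dye.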
# TRHR enhancer: TRH receptor (human) allosteric enhancement | hit rate 0.66% among 360,000 | enhancement, % at 2 µM | AID 493056 | P34981 | TRHR cells, fluo-8 calcium fluorescence, EC20 TRH enhancement; in the data active means enhancement above about 30%; further: 0% is about no effect
# Target sequence (P34981 whole entry, looked up): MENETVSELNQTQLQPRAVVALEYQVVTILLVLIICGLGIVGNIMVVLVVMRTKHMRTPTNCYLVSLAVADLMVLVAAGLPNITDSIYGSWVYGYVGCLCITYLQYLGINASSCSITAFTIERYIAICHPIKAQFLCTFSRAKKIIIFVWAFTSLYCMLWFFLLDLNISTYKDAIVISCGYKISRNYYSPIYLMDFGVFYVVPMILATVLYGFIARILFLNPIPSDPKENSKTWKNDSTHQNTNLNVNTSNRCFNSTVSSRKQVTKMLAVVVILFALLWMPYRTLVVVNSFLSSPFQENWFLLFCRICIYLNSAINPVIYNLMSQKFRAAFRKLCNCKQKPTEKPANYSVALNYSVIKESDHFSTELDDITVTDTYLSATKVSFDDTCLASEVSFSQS
#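 TRHR-expressing cells loaded with fluo-8 calcium dye were read kinetically (ex 480/em 530) during compound addition, then stimulated with an EC20 of TRH (10 nM final). Enhancement of the Gq-mediated intracellular calcium response was scored.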
# D1 potentiator: enhances dopamine response at the human D1 receptor. P21728. HEK293 TREx D1 cells, calcium flux, dopamine EC20 potentiation. potentiation, % at 10 µM. hit rate 0.036% among 360,000; in the data active means potentiation above about 30%; further: 0% is about no effect
# D1 antag: antagonists of human D1 dopamine receptor | P21728 | HEK293 TREx D1 cells, calcium flux, dopamine EC80; stronger effect = lower value | activity change, negative = inhibition, % at 10 µM | hit rate 3.2% among 360,000; in the data active means activity change below about -30%; further: on the % scale 0 is the no-effect control and ±100 the full control effect
#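 Tetracycline-induced HEK293 Trex D1 cells, force-coupled to calcium, dye-loaded; compounds added and read 180 s, then EC80 dopamine added and calcium flux tracked kinetically another 180 s.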
# TRHR agonist: TRH receptor (human) agonism. AID 493084. activation, % at 2 µM. hit rate 0.18% among 360,000. TRHR cells, calcium flux fluo-8, FDSS agonist mode. P34981; further: 0% is about no effect
#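 TRHR-expressing cells loaded with fluo-8 calcium dye; 23 nL library compound pin-transferred, kinetic FDSS fluorescence (Ex 480/Em 530) recorded about 180 s for agonist-induced calcium release, before a 10 nM TRH EC20 addition for potentiator mode.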
# Glioma ERSR ind: induces the endoplasmic reticulum stress response in human glioma cells; hit rate 0.02% among 420,000; Potency, µM, for the others: at the top dose activation, actives largely listed as activators; U87-MG GRP78 promoter luciferase reporter, 16 h; active means well fitted activation curve with a large enough effect; further: potency means the concentration at half of the fitted maximal effect; series mostly up to about 76 µM; % of control where 0% means no effect; nearly all actives have a fitted effect of over 35% in size
#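 Stably transfected U87-MG human glioma cells carrying a GRP78-based luminescent sensor were seeded at 1000 cells/well, pin-dosed with compounds and incubated 16 h. Luciferase reagent was then added, and end-point luminescence was read after 10 min at room temperature.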
# Numbers without * were called inactive; / = no result shown; ! = repeats disagree. In the library only some 4% were active in any assay of this set; here they are far more common. Unless noted, no stated cut-off is given here; in the data, active means activation above about 30%; inactive means the rest.
SMILES,D1 agonist,TRHR enhancer,D1 potentiator,D1 antag,TRHR agonist,Glioma ERSR ind
COCCNC(=O)/C(C#N)=C/c1cc(C)n(-c2ccc(C)cc2)c1C,9,-3,-10,-64*,-2,-3%
CCOc1ccc(NC(=O)CN(C)Cc2cc(=O)n3c(-c4ccccc4)csc3n2)cc1OCC,2,2,-7,7,0,-4%
COC(=O)c1ccccc1NC(=O)CSc1nccn1C,-1,6,-2,-1,-1,5%
CN1CCN(c2ncc3nc(-c4ccc(F)cc4)c(=O)n(Cc4cccs4)c3n2)CC1,/,/,/,/,/,-3%
Cc1ccc(N2CCN(C(=O)c3cc(S(=O)(=O)N4CCCCC4)c[nH]3)CC2)c(C)c1,0,0,5,2,0,-12%
O=C(NC(=O)N1CCN(c2cccc(Cl)c2)CC1)c1ccccc1,4,-5,-11,-29,0,-2%
CCN1/C(=C/C=C/c2oc3ccc4ccccc4c3[n+]2CC)Oc2ccc3ccccc3c21,93*,-1,-3,2,31*,-3%
Cc1cccc(C(=O)N2CCc3cc(-c4csc(NC(=O)CN5CCCC5)n4)ccc32)c1,7,2,7,-31*,0,-1%
COc1ccc(OC)c(NC(=O)COC(=O)c2ccc(S(=O)(=O)N3CCOCC3)cc2)c1,2,11,14,-51*,-1,0%
CC(=O)Nc1ccc(S(=O)(=O)N(C)CC(=O)NC2=NCCS2)cc1,2,2,-8,-31*,0,-8%
COc1ccc(OC)c(CNC(=O)C2CCCN(c3ncnc4c3nc3n4CCCCC3)C2)c1 (stereo not given),1,-11,-1,-33*,-1,-4%
CCOc1cc(/C=N/NC(=O)C(=O)NCc2cccnc2)ccc1O,-1,-1,-3,-35*,0,-4%
O=S(=O)(c1ccccc1)N1CCCN(S(=O)(=O)c2ccccc2)CC1,14,-2,4,-45*,-1,-3%
CN(c1ccc(C(=O)Nc2ccccc2Sc2ccccc2)cc1)S(C)(=O)=O,17,1,-3,-40*,2,2%
O=C(N/N=C1/C[C@@H](O)[C@@H](O)[C@@H]2[C@H]3C(=O)N(c4ccc(F)cc4F)C(=O)[C@@H]3CC[C@H]12)OCc1ccccc1,/,/,/,/,/,-2%
CC1CCCCN1S(=O)(=O)c1ccc(C(=O)N(CCCN(C)C)c2nc3ccc(Br)cc3s2)cc1 (stereo not given),30,3,0,-32*,2,-10%
C[C@H]1CN([C@@H](C)CO)S(=O)(=O)c2ccc(Br)cc2O[C@H]1CN(C)C(=O)c1cccc(F)c1,/,/,/,/,/,-2%
COc1ccc(CCNC(=O)COc2ccc3c(C)cc(=O)oc3c2)cc1OC,3,3,0,1,0,-4%
Cc1ccc(C2C(C#N)=C(N)SC(N)=C2C#N)c(C)c1,51*,-4,-4,-22,-1,5%
C[C@@H](NC(=O)c1nc[nH]c1C(=O)N[C@@H](Cc1ccccc1)C(=O)OCc1ccccc1)c1ccccc1,2,6,-1,-17,1,-2%
O=C(Nc1cccnc1)c1ccc(F)cc1,0,-2,-3,-2,0,-1%
O=C1OC2(c3ccc(O)cc3Oc3cc(O)ccc32)c2ccccc21,/,/,/,/,/,1%
N#CCc1c(C#N)c(N)nc(N2CCN(C=O)CC2)c1C#N,0,0,-2,8,1,-3%
COc1ccc(OC)c(C2=NS(=O)(=O)N(C)C(C(=O)NCc3cccs3)=C2)c1,41*,-3,-5,-7,2,-1%
O=S1(=O)N=C(N(CCO)/N=C/c2ccc(Cl)cc2)c2ccccc21,1,10,0,6,0,-3%
Cc1ccccc1OCC(=O)OCC(=O)Nc1cc(S(C)(=O)=O)ccc1Cl,9,37*,-3,14,0,-2%
Cc1ccc(C(=O)N2CCN(S(=O)(=O)c3ccc(C(C)C)cc3)CC2)s1,7,-10,-3,-4,0,0%
CS(=O)(=O)Oc1ccc2c(c1)O/C(=C\c1cccnc1)C2=O,2,-1,1,1,0,5%
Cc1cc(/C=N/NC(N)=S)c(O)c(/C=N/NC(N)=S)c1,277*,10,2,1,148*,-3%
